A selection: hits, their analogues and other compounds. The true share with any hit is near 22%.
CHX counter: Cycloheximide Counterscreen for Small Molecule Inhibitors of Shiga Toxin; cell reporter, cycloheximide protein synthesis inhibition counterscreen; max response, %; 300,000 tested, 12% active; AID 2314, 2010; in the data active means max response mostly above about 13%, no sharp cut-off; inactive means mostly below about 14%; further: read at 38.3 µM for the half of the compounds with a filed dose
Pf growth 96h: Primary qHTS for delayed death inhibitors of the malarial parasite plastid, 96 hour incubation; Potency, µM (highest dose often 28.7 µM), hits mostly inhibitors; P. falciparum luciferase reporter growth, 96 h; AID 504834, 2011; 320,000 tested, 6.9% active
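Erythrocytes infected with luciferase-expressing P. falciparum were dispensed at 2% hematocrit and 0.05% parasitemia (final), then incubated with compounds 96 hours at 37 C in 5% CO2. Luminescence after detection reagent addition reported growth.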
Pf growth 48h: Primary qHTS for delayed death inhibitors of the malarial parasite plastid, 48 hour incubation | 310,000 tested, 5.9% active | P. falciparum luciferase growth in erythrocytes, 48 h | AID 504832, 2011 | Potency, µM (highest dose often 28.7 µM), usual class: inhibitors
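Luminescence readout; reporter = integrated firefly luciferase in P. falciparum. RBC culture at 2% hematocrit, 0.1% parasitemia final, 37 C/5% CO2; decreased signal taken as growth inhibition.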
Shiga inhibitor: A qHTS for Small Molecule Inhibitors of Shiga Toxin; Vero cells, Shiga toxin protein synthesis inhibition reporter; inhibition, % at 38.7 µM; 290,000 tested, 9.2% active; in the data active means inhibition mostly above about 28%, no sharp cut-off; inactive means mostly below about 43%
LmPK inh: qHTS Assay for Inhibitors of Leishmania Mexicana Pyruvate Kinase (LmPK) | Potency, µM (highest dose often 57.5 µM), most hits filed as inhibitors | Q27686 | 290,000 tested, 0.37% active | purified LmPK, Kinase-Glo ATP luminescence, 1 h | AID 1721, 2009
Target sequence (Q27686 whole entry, looked up): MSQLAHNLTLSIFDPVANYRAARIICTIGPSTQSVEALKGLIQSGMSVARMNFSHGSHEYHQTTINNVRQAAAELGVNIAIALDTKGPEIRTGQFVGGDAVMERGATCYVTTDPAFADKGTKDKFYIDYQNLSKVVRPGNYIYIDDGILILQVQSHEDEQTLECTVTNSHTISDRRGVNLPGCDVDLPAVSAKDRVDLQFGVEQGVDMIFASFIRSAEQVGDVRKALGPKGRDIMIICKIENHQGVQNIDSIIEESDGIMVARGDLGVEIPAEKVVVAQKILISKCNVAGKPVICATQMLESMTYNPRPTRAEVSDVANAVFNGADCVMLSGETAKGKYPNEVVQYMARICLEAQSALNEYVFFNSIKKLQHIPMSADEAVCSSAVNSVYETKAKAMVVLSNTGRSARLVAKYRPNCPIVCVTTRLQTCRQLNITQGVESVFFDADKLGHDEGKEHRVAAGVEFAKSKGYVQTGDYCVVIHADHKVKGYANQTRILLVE
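Purified LmPK (0.1 nM) with 0.5 mM PEP and 0.1 mM ADP in imidazole buffer pH 7.2 with MgCl2/KCl, 1 h at room temperature. ATP formed was read by luciferase luminescence and normalized to no-enzyme and uninhibited controls.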
Large screens that a line does not name were inactive. Unless noted, the call rests on the fitted dose curve; in most records, active means well fitted inhibition curve with a large enough effect; inconclusive means small, poorly fitted or top-dose-only effect, or another doubt; inactive means no such curve, though single readings can be large or run the other way.

CC(C)(C)Sc1ccc([N+](=O)[O-])cc1C(=O)Nc1ccncc1	Pf growth 96h 0.928µM, Pf growth 48h inconclusive, Shiga inhibitor 52.1
CCn1cc(C(=O)O)c(=O)c2cnc(N3CCN(C(=S)NC(=O)c4ccc(OC)cc4)CC3)nc21	none
CN(C)/C=C1\C(=O)N(C)N=C1C(F)(F)F	none
CC(=O)c1ccc(OCc2cc(C(=O)N3CCC(Oc4ccccc4C)CC3)no2)cc1	CHX counter 90.2, Pf growth 96h inconclusive, Pf growth 48h inconclusive, Shiga inhibitor 143.2
CN(CCC1CCOCC1)C(=O)c1cc(COc2c(F)cccc2F)on1	CHX counter 27
Cc1ccc(S(=O)(=O)N2CCCCC2)cc1NC(=O)c1ccncc1	Pf growth 96h inconclusive (no result: CHX counter, Shiga inhibitor, LmPK inh)
Cc1ccc(/C=C(\C#N)C(=O)N2CCCC2)c(C)c1	CHX counter 36.8, Shiga inhibitor 124.6
COc1ccc(/C=N/NC(=O)c2sc3nc(C)cc(C)c3c2N)cc1	none
Fc1ccc(/C=N/NC(=S)Nc2ccc(Cl)cc2Cl)cc1	Pf growth 96h 2.1µM
CC(CCc1ccccc1)NCC(O)COc1ccccc1 (stereo not drawn)	Pf growth 96h inconclusive, Pf growth 48h 5.2µM
COc1ccc(-c2nnc(SCC(=O)N3CCCCC3)o2)cc1OC	Pf growth 96h inconclusive
Cc1ccc(NC(=O)C2CCCN(S(=O)(=O)c3cnc[nH]3)C2)cc1F (stereo not drawn)	Pf growth 96h inconclusive
O=C(NCCCSc1ccccc1)c1cc(Br)ccc1O	none
S=C(NCC1CCCO1)c1ccc(Br)cc1 (stereo not drawn)	none
CCc1ccc(C(=O)N2CCCC2)s1	Pf growth 96h inconclusive
O=C(/C=C/c1ccc(Cl)c(Cl)c1)n1cccn1	none
CCc1cccc(NC(=O)c2cccc(S(=O)(=O)N3CCN(C)CC3)c2)c1	none
Cc1ccc(-c2nnn(CCC(=O)NC3CCCC3)n2)cc1	CHX counter 17, Pf growth 96h inconclusive
N#CC(c1ccc(Cl)cc1)c1ccc(Cl)nn1 (stereo not drawn)	Pf growth 96h inconclusive (no result: Pf growth 48h)
O=C(CN1C(=O)NC(Cc2c[nH]c3ccccc23)C1=O)Nc1cccc(S(=O)(=O)N2CCOCC2)c1 (stereo not drawn)	Pf growth 96h 9.3µM, Pf growth 48h inconclusive
Cc1nc2ccccc2c(=O)n1CCCN1CCOCC1	Pf growth 48h inconclusive
CC(=O)N[C@@H](Cc1c[nH]c2ccccc12)C(=O)OCc1cc(C(F)(F)F)cc(C(F)(F)F)c1	none (no result: CHX counter, Shiga inhibitor, LmPK inh)
COc1cccc(OC)c1C(=O)NC1C(=O)N2C1SC(C)(C)C2C(=O)O (stereo not drawn)	none (no result: CHX counter, Shiga inhibitor, LmPK inh)
CSc1ncccc1C(=O)Nc1ccc2nc(C)sc2c1	CHX counter 19.4, Shiga inhibitor 49.5
CCOc1ccc2nc(NC(=O)Nc3cccs3)sc2c1	CHX counter 63, Shiga inhibitor 72
CCN(CC)CC(C)CNC(=O)CN1C(=O)CSc2ccc(S(=O)(=O)N3CCOCC3)cc21 (stereo not drawn)	Pf growth 96h 13.1µM
Cc1cc(NC(=O)CCN2C(=O)C3C4C=CC(C4)C3C2=O)ccc1Br (stereo not drawn)	CHX counter 23
OCCCn1c(-c2ccccc2)n[nH]c1=S	CHX counter 20.8, Shiga inhibitor 36.8
CCCC1=Nc2cc(C(=O)N3CCN(c4ccccn4)CC3)ccc2Sc2ccc(C)cc21	Pf growth 96h inconclusive, Pf growth 48h 9.28µM
Cc1ccc(N(CC(=O)NC(C)(C)C)C(=O)CNC(=O)c2cccs2)cc1C	Pf growth 48h inconclusive
CCOC(=O)C1=C(C)N=c2s/c(=C/c3cccc([N+](=O)[O-])c3O)c(=O)n2C1c1ccc(OC)cc1OC (stereo not drawn)	Pf growth 96h 4.65µM, Pf growth 48h inconclusive (no result: Shiga inhibitor)
Cc1ccc(N=Cc2c(O)n(-c3ccc4c(c3)OCO4)c(=O)c3ccccc23)cc1	Pf growth 96h 8.28µM (no result: Pf growth 48h)
CCN1CCN(Cc2c(O)ccc3c(=O)c(-c4ccc(OC)c(OC)c4)c(C)oc23)CC1	Pf growth 48h inconclusive
Cc1cc(C)cc(OCC(=O)NN2Cc3ccccc3C2=N)c1	Pf growth 96h 6.6µM (no result: Pf growth 48h)
COC(=O)c1c(NC(=O)CC2SC(N)=NC2=O)sc(C)c1C (stereo not drawn)	Pf growth 96h inconclusive
Cc1ccc(NC(=O)CC2OC(=O)c3ccccc32)cc1S(=O)(=O)N1CCCCCC1 (stereo not drawn)	Pf growth 96h inconclusive, Pf growth 48h 8.3µM (no result: CHX counter, Shiga inhibitor, LmPK inh)
C=CCSc1nc(N)c(C(=O)Nc2ccccc2C)cc1C(N)=O	none
CCC(Sc1nc(C)cc(=O)[nH]1)C(=O)Nc1nc(-c2ccccc2)cs1 (stereo not drawn)	CHX counter 31 (no result: Pf growth 96h)
CC(=O)NCC(=O)OC(C(=O)c1ccccc1)c1ccc(Cl)cc1 (stereo not drawn)	Pf growth 96h inconclusive
Cc1ccc(Nc2nc(-c3ccc(O)c(O)c3)cs2)nc1	CHX counter 61.8, Pf growth 96h inconclusive, Pf growth 48h inconclusive, Shiga inhibitor 112.9
Cc1c(CN2CCC(CO)(Cc3cccc(C(F)(F)F)c3)CC2)c2ccccc2n1C	Pf growth 96h inconclusive, Pf growth 48h 3.7µM
COc1cc(OC)cc(C(=O)N/N=C/c2ccc(OC)c(COc3ccc(F)cc3)c2)c1	none
Cc1cccc(CS(=O)(=O)Cc2ccc(C(=O)NC3CCCCCC3)o2)c1	none
CCNC(=O)/C(C#N)=C/c1c(N2CCCCCC2)nc2c(C)cccn2c1=O	Pf growth 96h 13µM, Pf growth 48h inconclusive
CC(=O)NC1=NN(C(C)=O)C(C)(c2ccc(C)o2)S1 (stereo not drawn)	CHX counter 18.9
CC(=O)c1sc(-c2ccccc2)nc1C	CHX counter 35
COCc1cc(C)nc2sc(C(=O)Nc3ccc(C(=O)OC)cc3)c(N)c12	none (no result: Shiga inhibitor)
O=C(Cc1ccc(-n2c(=O)c3ccccc3n(Cc3ccccc3F)c2=O)cc1)NCC1CCCO1 (stereo not drawn)	Pf growth 96h 4.7µM
CC1SC(=S)N(c2ccc(N(C)C)cc2)C1=O (stereo not drawn)	Pf growth 96h inconclusive, Pf growth 48h inconclusive
CCCC(=O)c1c(NCCO)cc(C)oc1=O	Pf growth 96h inconclusive
O=C1N(c2ccccc2C(F)(F)F)O[C@@]1(c1ccccc1)C1CCCCC1	Pf growth 96h inconclusive, Pf growth 48h 1.47µM (no result: CHX counter, Shiga inhibitor, LmPK inh)
c1ccc(-n2ncc3c(NCc4ccccn4)ncnc32)cc1	CHX counter 30.3, Shiga inhibitor 73.6 (no result: Pf growth 96h)
CC(=O)c1sc(N/N=C\c2ccc(N(C)C)cc2)nc1C	CHX counter 31.0, Pf growth 96h inconclusive (no result: Shiga inhibitor)
